The list is not random: actives were taken first. Their share in the collection is about 18%.
PLK1 PBD block – qHTS for Inhibitors of PLK1-PDB (polo-like kinase 1 - polo-box domain): Primary Screen. Serine/threonine-protein kinase PLK1 (Homo sapiens), P53350. Plk1 PBD binding of FITC phosphopeptide, fluorescence polarization. Potency, µM, inactives show max response, negative = inhibition, usual class: inhibitors. 360,000 compounds, 2.8% hits. AID 720504, 2013; also: series mostly up to about 57 µM; nearly all actives have a fitted effect of over 65% in size
KAT2A inh – qHTS Assay for Inhibitors of GCN5L2 | GCN5L2 HAT assay, ThioGlo1 CoA-SH fluorescence | Potency, µM (doses to about 58.9 µM), inactives show top-dose activity change, negative = inhibition, most hits filed as inhibitors | 390,000 compounds, 0.21% hits | AID 504327, 2011
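Titration-based screen in which CoA formation is detected via maleimide probe ThioGlo1 (50uM) turning fluorescent on thiol reaction; substrates H3(1-25) 75uM and acetyl-CoA 70uM, GCN5L2 20nM, 20 min incubation at room temperature.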
VDR inhibitor – Inhibitors of the vitamin D receptor (VDR): qHTS; AID 504847, 2011; 400,000 compounds, 0.93% hits; VDR-SRC2-3 peptide fluorescence polarization, 2 h; Potency, µM, without a hit: max response, negative = inhibition, most hits filed as inhibitors
Target sequence (P11473 whole entry, looked up): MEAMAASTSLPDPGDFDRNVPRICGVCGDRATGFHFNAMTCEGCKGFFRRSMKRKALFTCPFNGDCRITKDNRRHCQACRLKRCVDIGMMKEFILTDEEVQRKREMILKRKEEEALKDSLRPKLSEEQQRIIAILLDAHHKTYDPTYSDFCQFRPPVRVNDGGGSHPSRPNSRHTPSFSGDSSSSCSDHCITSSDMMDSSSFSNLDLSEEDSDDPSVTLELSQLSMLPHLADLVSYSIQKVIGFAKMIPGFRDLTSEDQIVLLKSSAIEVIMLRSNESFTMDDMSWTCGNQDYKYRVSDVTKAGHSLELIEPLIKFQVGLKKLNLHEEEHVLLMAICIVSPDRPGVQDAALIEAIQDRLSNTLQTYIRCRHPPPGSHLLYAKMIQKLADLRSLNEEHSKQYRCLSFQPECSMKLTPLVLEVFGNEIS
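Inhibition of the VDR/SRC2-3 peptide interaction is quantified by fluorescence polarization. Compounds (23 nl, pintool) incubate with the reagents for 2 hours at ambient room temperature.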
DT40 TDP1 CPT – qHTS for Inhibitors of human tyrosyl-DNA phosphodiesterase 1 (TDP1): qHTS in cells in presence of CPT; chicken DT40 Tdp1-/-;hTDP1 cells + 20 nM CPT, ATP luminescence, 48 h; Potency, µM (titrated, usually from 46.2 µM), for the others: top-dose activity change, negative = growth inhibition, usual class: inhibitors; 420,000 compounds, 12% hits; AID 686979, 2013; also: nearly all actives have a fitted effect of over 55% in size
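Chicken DT40 Tdp1-/- cells stably complemented with human TDP1 were seeded at 400 cells/well in medium containing 20 nM camptothecin, exposed to pin-transferred compounds, and grown at 37 °C for at least 48 hr. Viability was read as ATP luminescence.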
TDP1 inh – qHTS Assay for Inhibitors of Tyrosyl-DNA Phosphodiesterase (TDP1); Potency, µM (titrated, usually from 130 µM), for the others: at the highest dose activity change, negative = inhibition, usual class: inhibitors; 350,000 compounds, 0.28% hits; AID 485290, 2010; Tyrosyl-DNA phosphodiesterase 1 (Homo sapiens), Q9NUW8; recombinant TDP1, AlphaScreen DNA substrate cleavage; also: nearly all actives have a fitted effect of over 40% in size
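Signal: AlphaScreen proximity between streptavidin donor and anti-FITC acceptor beads on intact substrate. Reaction: Tdp1 1 nM, substrate 15 nM final, 5 min RT after 15 min compound preincubation.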
DT40 TDP1 no CPT – qHTS for Inhibitors of human tyrosyl-DNA phosphodiesterase 1 (TDP1): qHTS in cells in absence of CPT; DT40 Tdp1-/- hTDP1 cells, no CPT, ATP luminescence, 48 h; Potency, µM (series often up to 46.2 µM), inactives show top-dose activity change, negative = growth inhibition, hits mostly inhibitors; 420,000 compounds, 15% hits; also: nearly all actives have a fitted effect of over 55% in size
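Cells were dispensed at 400 per well, compounds added by pin tool, plates incubated ≥48 hr at 37 °C, then CellTiter-Glo added for 30 min at room temperature before luminescence reading. Line: DT40 Tdp1-/- complemented with hTDP1; camptothecin omitted.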
* hit, by the source's call; u = inconclusive; x = no result given; [ ] = remark or other dose. Calls follow the shape of the dose curve; as a rule, active = well fitted curve in the direction sought with a large enough effect; inconclusive = small, poorly fitted or top-dose-only effect, or another doubt; inactive = no such curve, though single readings can be large; an effect the other way counts as inactive or inconclusive. % is scaled to controls: 0 for no effect and ±100 for the full control effect; potency is read from the fitted curve at half-maximal effect.

SMILES	PLK1 PBD block	KAT2A inh	VDR inhibitor	DT40 TDP1 CPT	TDP1 inh	DT40 TDP1 no CPT
COC(=O)C1=C(c2ccc3ccccc3c2)C[C@@H]2CC[C@H]1N2C(=O)NC1CCCCC1	5%	-1%	-11%	u	1%	16µM*
Cc1cc(/C=C2\C(=O)NC(=O)N(c3cccc(F)c3)C2=O)c(C)n1-c1ccc(C(=O)O)c(Cl)c1	-21%	-23%	10%	0%	x	-2%
CCN1C[C@]2(COC(=O)c3ccccc3N)CC[C@H](OC)C34[C@@H]5C[C@H]6[C@H](OC)[C@@H]5[C@](O)(C[C@@H]6OC)[C@@](O)([C@H]13)[C@@H](OC)[C@@H]42	1%	-11%	-22%	3%	x	4%
O=C1NC(=S)N(c2ccc(F)cc2)C(=O)/C1=C\c1ccoc1	2.7µM*	u	u	1%	x	-14%
C[C@H](CO)N1C[C@H](C)[C@H](CN(C)S(=O)(=O)c2ccc(Cl)cc2)OCc2ccccc2-c2c(n(C)c3ccccc23)C1=O	-24%	x	x	26µM*	x	9.2µM*
O=C(O)[C@@H]1CCN1	x	1%	-10%	x	6%[56.1 µM]	x
CN(C)[C@@H]1C(=O)C(C(N)=O)=C(O)[C@]2(O)C(=O)C3=C(O)c4c(O)ccc(Cl)c4[C@](C)(O)[C@H]3C[C@@H]12	x	-18%[21.4 µM]	u	x	-11%[56.1 µM]	x
CCOc1ccc(N2C(=O)NC(=O)/C(=C\c3ccc(N4CCCCC4)o3)C2=O)cc1	80%	-4%	1%	-4%	0%	3%
O=C(c1ccc2c(c1)N(Cc1ccccc1)CCS2)N1CCC2(CC1)OCCO2	-10%	-13%	2%	-29%	6%	8%
O=C(COc1ccc(Br)cc1)Nc1ccc(Cl)cc1C(=O)c1ccccc1	x	-6%	-4%	-3%	-2%[12.3 µM]	-15%
C[C@H](CO)N1C[C@H](C)[C@@H](CN(C)S(=O)(=O)c2cccs2)Oc2ccc(NC(=O)Nc3ccc(C(F)(F)F)cc3)cc2C1=O	-1%	-12%	-5%	16µM*	0%	18µM*
Cc1cc2oc(=O)cc(-c3ccccc3)c2c(C)c1-c1ccc(CO)cc1	0%	-14%	u	18µM*	-1%[56.1 µM]	18µM*
CN1CCc2cc(O)cc3c2C1Cc1ccc(O)c(O)c1-3 (stereo not given)	x	-21%	-20%	2.6µM*	6%[56.1 µM]	2.1µM*
CSCCC(c1nnnn1Cc1ccccc1)N1CCC2(CC1)C(=O)NCN2c1ccccc1 (stereo not given)	1%	x	x	15µM*	x	21µM*
O=C1C(Br)C2CCC1C2C(=O)O (stereo not given)	-8%	x	x	-2%	x	0%
CCOC(=O)c1ccc(NC(=O)c2c(O)[nH]c(=O)[nH]c2=O)cc1	-2%	u	-8%	u	u	u
CC1=NN=C(c2ccc(N)cc2)c2cc3c(cc2C1)OCO3	-2%	-6%	-2%	30µM*	-7%[56.1 µM]	27µM*
C1CN(P2(N3CC3)=NP(N3CC3)(N3CC3)=NP(N3CC3)(N3CC3)=N2)CCO1 (stereo not given)	1%	x	x	0.58µM*	x	1.3µM*
CCCOC(=O)c1ccc(-[n+]2c(-c3ccccc3)cc(-c3ccccc3)cc2-c2ccccc2)cc1	-5%	-12%	-2%	1.2µM*	7%	1.2µM*
Cc1ccc(-n2c(=S)[nH]c3ccccc3c2=O)cc1F	-12%	x	x	-26%	x	u
COc1ccc(C)cc1NC(=O)CN1CCN(CC(=O)Nc2ccccc2F)CC1	0%	-12%	6%	23µM*	0%	15µM*
CC(C)NC(=O)N1CCC2(CC1)CCN(C(=O)Oc1ccccc1)CC2	x	-3%	-6%	-8%	x	u
O=C1CC2OCC=C3CN4CCC56c7cc([N+](=O)[O-])ccc7N1C5C2C3CC46 (stereo not given)	0%	1%	-18%	u	5%	u
COC1CC2C=C(C)C=CC=CC(=O)NC(c3ccccc3)CC=CCCC(O)CC(=O)C2=C1O (stereo not given)	-27%	x	x	0.46µM*	x	0.52µM*
Cc1ccc(-n2sc3ccccc3c2=O)cc1	0.95µM*	7.1µM*	3.2µM*	2.9µM*	7%	3.3µM*
CC1=C2CCC3C4CCC(=O)[C@@]4(C)CCC3[C@]2(C)CCC1=O (stereo not given in full)	x	10%	10%	-15%	14%[56.1 µM]	-20%
